Assay results taken from the supplement of paper PMC6522484.
Several values for one entry are separate records, joined by “and”; a condition that tells them apart may be missing. Equal values may be shown once. ± gives the standard deviation of the averaged measurements.

Tests used:
[1] = test system: DLD1; experiment: cell viability (CellTiter-Glo) relative to plate median (fraction of plate median); higher = more viable cells; conditions: 5 µM; treatment time 24 h; reporter: 7TFP
Method in brief: (§1)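 After seeding in 384-well plates, colorectal cancer cell lines carrying stable lentiviral TCF/Wnt firefly luciferase reporters (7TFP or TCF4/Wnt) were left 24 h. Library compounds were then added at a final 5 µM for 24 h. A Tecan F500 reader measured firefly luciferase or CellTiterGlo luminescence on parallel plates, with each well normalised to the plate median by webcellHTS2 (additive, no log transformation), and two independent replicates averaged.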

[2] = test system: HCT116; experiment: as above; conditions: 5 µM; treatment time 24 h; reporter: TCF4/Wnt
Method in brief: as §1

[3] = test system: SW480; experiment: as above; conditions: 5 µM; treatment time 24 h; reporter: 7TFP
Method in brief: as §1

[4] = test system: DLD1; experiment: TCF/Wnt firefly luciferase reporter signal relative to plate median (fraction of plate median); higher = higher Wnt reporter signal; conditions: 5 µM; treatment time 24 h; reporter: 7TFP
Method in brief: as §1

[5] = test system: SW480; experiment: as above; conditions: 5 µM; treatment time 24 h; reporter: 7TFP
Method in brief: as §1

[6] = test system: DLD1; experiment: TCF/Wnt firefly luciferase reporter signal relative to plate median (fraction of plate median); higher = higher Wnt reporter signal; conditions: 10 µM, treatment time 24 h
Method in brief: (§2)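 Colorectal cancer cell lines carrying stably transduced lentiviral TCF/Wnt firefly luciferase reporters (7TFP or TCF4/Wnt) were plated in 384-well plates and treated 24 h later with kinase inhibitor library compounds at a final 10 µM for 24 h. Firefly luciferase or CellTiterGlo luminescence was read on parallel plates with a Tecan F500 reader. Signals were normalised per well to the plate median in webcellHTS2 (additive, no log transformation), and values are the mean of two independent replicates.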

[7] = test system: HCT116; experiment: as above; conditions: 10 µM; treatment time 24 h; reporter: TCF4/Wnt
Method in brief: as §2

[8] = test system: SW480; experiment: as above; conditions: 10 µM; treatment time 24 h; reporter: 7TFP
Method in brief: as §2

Row | SMILES | cell viability [1] | cell viability [2] | cell viability [3] | TCF/Wnt firefly luciferase reporter signal [4] | TCF/Wnt firefly luciferase reporter signal [5] | TCF/Wnt firefly luciferase reporter signal ([6]; reporter: 7TFP) | TCF/Wnt firefly luciferase reporter signal ([6]; reporter: TCF4/Wnt) | TCF/Wnt firefly luciferase reporter signal [7] | TCF/Wnt firefly luciferase reporter signal [8]
1 | CC1(C)C[C@@H]2/C(CO)=C\C=C/[C@@](C)(O)CC[C@]21O | 1.08 ± 0.2 | 0.946 ± 0.063 | 1 ± 0.022 | 1.11 ± 0.24 | 0.818 ± 0.093 | – | – | – | –
2 | CC(=O)O[C@@H]1C[C@H]2C(C)(C)C(=O)CC[C@]2(C)[C@H]2CC[C@@]3(C)[C@H](c4ccoc4)OC(=O)[C@H]4O[C@]43[C@@]21C | 0.999 ± 0.086 | 0.986 ± 0.011 | 1.01 ± 0.026 | 0.949 ± 0.087 | 0.899 ± 0.021 | – | – | – | –
3 | COC(=O)C[C@H]1C(C)(C)C(=O)[C@@H]2CC3=C4CC(=O)O[C@@H](c5ccoc5)[C@]4(C)CC[C@@H]3[C@@]1(C)C2=O | 1.01 ± 0.016 | 1.01 ± 0.014 | 1.035 ± 0.0071 | 0.924 ± 0.0028 | 1.03 ± 0.035 | – | – | – | –
4 | NS(=O)(=O)c1cc2c(cc1C(F)(F)F)NCNS2(=O)=O | 1.02 ± 0.17 | 1.09 ± 0.021 | 1.04 ± 0.057 | 1.12 ± 0.064 | 1.15 ± 0.092 | – | – | – | –
5 | COC(=O)[C@@H]1OC(=O)C2OC23[C@@]1(C)CCC1[C@@]2(C)CCC(=O)C(C)(C)C2C[C@@H](OC(C)=O)[C@]13C (some centres undefined) | 0.993 ± 0.011 | 1.07 ± 0.078 | 1.01 ± 0.017 | 0.86 ± 0.037 | 1.03 ± 0.046 | – | – | – | –
6 | O=C(/C=C(\O)c1ccccc1)c1ccccc1O [2',beta-DIHYDROXYCHALCONE] | 1.07 ± 0.16 | 1.17 ± 0.16 | 1.08 ± 0.014 | 1.01 ± 0.17 | 1.1 ± 0.021 | – | – | – | –
7 | C[C@@H]1C/C=C2\SC[C@@H](NC(=O)c3coc(n3)C[C@H](O)C[C@H](O)/C=C/C=C/CNC2=O)C(=O)O1 [Griseoviridin] | 0.995 ± 0.021 | 1.04 ± 0.05 | 1.01 ± 0.021 | 0.873 ± 0.12 | 0.957 ± 0.034 | – | – | – | –
8 | c1ccc2c(c1)CN1CCCC1=N2 | 1.03 ± 0.028 | 1.09 ± 0.24 | 0.998 ± 0.032 | 0.935 ± 0.15 | 0.944 ± 0.064 | – | – | – | –
9 | CC1=C(C(=O)O)N2C(=O)[C@@H](NC(=O)[C@H](N)c3ccc(O)cc3)[C@H]2SC1 | 0.977 ± 0.016 | 0.956 ± 0.063 | 0.949 ± 0.086 | 0.907 ± 0.14 | 0.918 ± 0.13 | – | – | – | –
10 | CCOC(=O)[C@@](C)(N)Cc1ccc(O)c(O)c1 | 1 ± 0.025 | 0.93 ± 0.098 | 0.979 ± 0.044 | 1.1 ± 0.12 | 1.07 ± 0.064 | – | – | – | –
11 | CC(C)(C)NCC(O)COc1cccc2c1CC(O)C(O)C2 (centres undefined) | 1.05 ± 0.11 | 0.929 ± 0.015 | 1.04 ± 0.028 | 1.02 ± 0.15 | 0.996 ± 0.063 | – | – | – | –
12 | CCCCC/C=C/CCC(=O)N[C@H]1[C@H](Oc2c3cc4cc2Oc2ccc(cc2Cl)[C@@H](O[C@@H]2O[C@H](CO)[C@@H](O)[C@H](O)[C@H]2NC(C)=O)[C@@H]2NC(=O)[C@H](NC(=O)[C@@H]4NC(=O)[C@H]4NC(=O)C(Cc5ccc(c(Cl)c5)O3)NC(=O)[C@H](N)c3ccc(O)c(c3)Oc3cc(O)cc4c3)c3ccc(O)c(c3)-c3c(OC4O[C@H](CO)[C@@H](O)[C@H](O)[C@@H]4O)cc(O)cc3[C@@H](C(=O)O)NC2=O)O[C@H](CO)[C@@H](O)[C@@H]1O (some centres undefined) [TEICOPLANIN [A(2-1) shown]] | 1.04 ± 0.035 | 1.01 ± 0.07 | 1.02 ± 0.083 | 0.971 ± 0.0071 | 1 ± 0.04 | – | – | – | –
13 | O=C(O)[C@H](O)[C@@](O)(Cc1ccc(O)cc1)C(=O)O | 0.954 ± 0.08 | 0.962 ± 0.082 | 0.955 ± 0.021 | 1.005 ± 0.0071 | 0.923 ± 0.11 | – | – | – | –
14 | CN1CCN2c3ccccc3Cc3ccccc3C2C1 (centres undefined) | 1.03 ± 0.053 | 1.08 ± 0.071 | 1.07 ± 0.021 | 1.04 ± 0.083 | 1.08 ± 0.071 | – | – | – | –
15 | C=C1C2CC[C@@]3(C)[C@H](c4ccoc4)OC(=O)C[C@]13O[C@H]1CC(=O)C(C)(C)[C@H](C(O)C(=O)OC)[C@@]21C (some centres undefined) | 0.97 ± 0.042 | 1.01 ± 0.087 | 0.991 ± 0.055 | 1.02 ± 0.11 | 1.02 ± 0.047 | – | – | – | –
16 | CC(=O)Nc1ccccc1 | 0.977 ± 0.02 | 0.97 ± 0.043 | 0.966 ± 0.0042 | 1.05 ± 0.11 | 0.975 ± 0.028 | – | – | – | –
17 | Cc1ccccc1-n1c(Cn2nc(-c3cccc(O)c3)c3c(N)ncnc32)nc2cccc(C)c2c1=O | – | – | – | – | – | 1.07 ± 0.042 | 0.89 ± 0.021 | 0.841 ± 0.44 | 1.07 ± 0.12
18 | CNCCC=C1c2ccccc2CCc2ccccc21 | 0.9585 ± 0.00071 | 0.979 ± 0.12 | 0.972 ± 0.0057 | 1.02 ± 0.079 | 1.04 ± 0.12 | – | – | – | –

Row | SMILES | cell viability [1] | cell viability [2] | cell viability [3] | TCF/Wnt firefly luciferase reporter signal [4] | TCF/Wnt firefly luciferase reporter signal [5] | TCF/Wnt firefly luciferase reporter signal ([6]; reporter: 7TFP) | TCF/Wnt firefly luciferase reporter signal ([6]; reporter: TCF4/Wnt) | TCF/Wnt firefly luciferase reporter signal [7] | TCF/Wnt firefly luciferase reporter signal [8]
19 | Nc1ncnc2c1ncn2[C@@H]1O[C@H](CO)[C@@H](O)[C@@H]1O | 0.9735 ± 0.0078 | 1.01 ± 0.021 | 0.975 ± 0.034 | 1.08 ± 0.064 | 1.05 ± 0.05 | – | – | – | –
20 | O=c1c(-c2ccc(O)cc2)coc2cc(O)cc(O)c12 | 1.09 ± 0.021 | 1.03 ± 0.05 | 1.06 ± 0.021 | 1.065 ± 0.0071 | 1.12 | – | – | – | –
21 | CC(=O)C1=C(O)C=C2Oc3c(C(C)=O)c(O)c(C)c(O)c3C2(C)C1=O (stereo in doubt) | 0.995 ± 0.035 | 1.04 ± 0.028 | 0.968 ± 0.018 | 1.2 ± 0.13 | 0.973 ± 0.052 | – | – | – | –
22 | COc1ccc(/C=C/C(=O)c2ccc(O)cc2O)cc1OC | 0.955 ± 0.046 | 1.04 ± 0.035 | 1.08 ± 0.042 | 1.03 | 0.986 ± 0.062 | – | – | – | –
23 | COc1ccc2c(c1)OC/C(=C/c1ccc(O)c(O)c1)C2=O | 0.99 ± 0.043 | 1.01 ± 0.021 | 0.986 ± 0.035 | 0.944 ± 0.033 | 1.09 ± 0.078 | – | – | – | –
24 | C=C[C@H]1CN2CC[C@H]1C[C@@H]2[C@@H](O)c1ccnc2ccc(OC)cc12 | 0.963 ± 0.052 | 0.966 ± 0.042 | 0.977 ± 0.047 | 1.21 ± 0.14 | 0.933 ± 0.021 | – | – | – | –
25 | COc1cc(C(=O)NCCCCCC(=O)O)cc(OC)c1OC | 0.981 ± 0.015 | 0.921 ± 0.044 | 1.01 ± 0.014 | 0.865 ± 0.023 | 0.902 ± 0.046 | – | – | – | –
26 | CC[C@H](C)[C@H](N)C1=N[C@H](C(=O)N[C@@H](CC(C)C)C(=O)N[C@H](CCC(=O)O)C(=O)N[C@H](C(=O)N[C@H]2CCCCNC(=O)[C@H](CC(N)=O)NC(=O)[C@@H](CC(=O)O)NC(=O)[C@H](Cc3cnc[nH]3)NC(=O)[C@@H](Cc3ccccc3)NC(=O)[C@H]([C@@H](C)CC)NC(=O)[C@@H](CCCN)NC2=O)[C@@H](C)CC)CS1 | 1.05 ± 0.05 | 1.03 ± 0.021 | 0.992 ± 0.04 | 1.03 ± 0.042 | 1.03 ± 0.021 | – | – | – | –
27 | C[C@]12CCC(=O)C=C1C=C[C@@H]1[C@@H]2CC[C@@]2(C)[C@H]1CC[C@@]21CCC(=O)O1 | 0.884 ± 0.075 | 0.899 ± 0.049 | 0.969 ± 0.044 | 1.1 ± 0.071 | 1.025 ± 0.0071 | – | – | – | –
28 | C[C@H](CCC(=O)O)[C@H]1CC[C@H]2[C@@H]3C(=O)C[C@@H]4CC(=O)CC[C@]4(C)[C@H]3CC(=O)[C@]12C | 0.956 and 0.954 | 0.911 and 0.941 | 0.912 and 0.967 | 0.894 and 1.06 | 1.05 and 1.15 | – | – | – | –
29 | CC1(C)C=Cc2cc3ccc(=O)oc3cc2O1 | 0.979 ± 0.087 | 1 ± 0.043 | 1.04 ± 0.042 | 1.21 ± 0.13 | 1.165 ± 0.0071 | – | – | – | –
30 | CC/C(=C(\c1ccccc1)c1ccc(OCCN(C)C)cc1)c1ccccc1 | 1.08 ± 0.05 | 1.04 ± 0.064 | 1.05 ± 0.021 | 0.872 ± 0.15 | 0.859 ± 0.14 | – | – | – | –
31 | NCCCC(O)(P(=O)(O)O)P(=O)(O)O | 0.98 ± 0.028 | 0.974 ± 0.12 | 0.963 ± 0.0042 | 0.974 ± 0.12 | 1.02 ± 0.03 | – | – | – | –
32 | COc1cc2c(cc1OC)C(=O)OC2 | 0.982 ± 0.054 | 1.12 | 1.025 ± 0.0071 | 1.22 ± 0.014 | 1.06 ± 0.014 | – | – | – | –
33 | O=C(O)/C=C(\CC(=O)O)C(=O)O | 1.05 ± 0.014 | 0.98 ± 0.018 | 1 ± 0.011 | 1.11 ± 0.035 | 0.978 ± 0.059 | – | – | – | –
34 | CC(=O)c1oc2cc3[nH]c(=O)cc(C)c3cc2c1C [2-Acetyl-3,5-dimethylfuro[3,2-g]quinolin-7-one (VFT-05)] | 0.8435 ± 0.0035 | 0.998 ± 0.059 | 0.885 ± 0.0092 | 0.8825 ± 0.0035 | 0.979 ± 0.072 | – | – | – | –
35 | COc1c(C)c2c(c(O)c1C/C=C(\C)CCC(=O)O)C(=O)OC2 | 1.03 ± 0.12 | 0.802 ± 0.03 | 1.03 ± 0.065 | 1.045 ± 0.0071 | 1.14 ± 0.11 | – | – | – | –
